Measurements as given in PubChem BioAssay AID1159580 (chemical genetic matrix, 2015).
The whole screen tested about 5,500 compounds, of which about 2,000 (36%) were called active. Not shown: some 18% with an inconclusive outcome. Some of the results follow. Values without a mark were called inactive. Rule as the data show it: active = normalized growth mostly below about 0.91 (no sharp cut-off); inconclusive = no clear call, values can overlap the other calls; inactive = mostly above about 0.92.

Assay: chemical genetic growth profiling, strain panel (AID 1159580);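 also: tested at 20 µM; growth read once vehicle control cultures reached saturation at 30 °C; 1 = growth at the plate median or of vehicle wells; lower values mean less growth of the strain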
Settings: S. cerevisiae deletion strains, growth OD
[1] = locus YDL101C, strain DUN1, active compounds read low
[2] = locus YHR030C, strain SLT2, active compounds read low
[3] = locus YAL013W, strain DEP1, active compounds read low
[4] = locus YBR229C, strain ROT2, active compounds read low
[5] = locus YDR150W, strain NUM1, active compounds read low
[6] = locus YEL061C, strain CIN8, active compounds read low
[7] = locus YGR078C, strain PAC10, active compounds read low
[8] = locus YHR087W, strain rtc3, active compounds read low
[9] = locus YJL187C, strain SWE1, active compounds read low
[10] = locus YJR043C, strain POL32, active compounds read low
[11] = locus YJR075W, strain HOC1, active compounds read low
[12] = locus YLR039C, strain RIC1, active compounds read low
[13] = locus YLR058C, strain SHM2 (second series), active compounds read low
[14] = locus YLR085C, strain ARP6, active compounds read low
[15] = locus YLR262C, strain YPT6, active compounds read low
[16] = locus YML094W, strain GIM5, active compounds read low
[17] = locus YMR219W, strain ESC1, active compounds read low
[18] = locus YMR263W, strain SAP30, active compounds read low
[19] = locus YNL153C, strain GIM3, active compounds read low
[20] = locus YNL298W, strain CLA4 (second series), active compounds read low
[21] = locus YNL322C, strain KRE1, active compounds read low
[22] = locus YNR030W, strain Alg12, active compounds read low
[23] = locus YOL006C, strain TOP1, active compounds read low
[24] = locus YPL055C, strain LGE1, active compounds read low
[25] = locus YPL241C, strain CIN2, active compounds read low
[26] = locus YPR135W, strain CTF4, active compounds read low

S=C(N/N=C\c1cccs1)NC1CC2CCC1C2 (stereo unspecified)
normalized growth (locus YAR019C, strain CDC15, active compounds read low): 0.943
normalized growth (locus YBL105C, strain PKC1, active compounds read low): 0.94
normalized growth (locus YBR135W, strain CKS1, active compounds read low): 0.959
normalized growth (locus YBR136W, strain MEC1, active compounds read low): 0.95
normalized growth (locus YBR160W, strain CDC28, active compounds read low): 0.954
normalized growth (locus YDL017W, strain CDC7, active compounds read low): 0.941
normalized growth (locus YDL028C, strain MPS1, active compounds read low): 0.958
normalized growth [1]: 0.952
normalized growth (locus YDL108W, strain KIN28, active compounds read low): 0.951
normalized growth (locus YDL132W, strain cdc53, active compounds read low): 0.96
normalized growth (locus YDL214C, strain PRR2, active compounds read low): 0.913
normalized growth (locus YDR052C, strain DBF4, active compounds read low): 0.945
normalized growth (locus YDR054C, strain cdc34, active compounds read low): 0.928
normalized growth (locus YDR226W, strain ADK1, active compounds read low): 0.937
normalized growth (locus YDR477W, strain SNF1, active compounds read low): 0.91
normalized growth (locus YER123W, strain YCK3, active compounds read low): 0.938
normalized growth (locus YER133W, strain GLC7, active compounds read low): 0.905
normalized growth (locus YFL009W, strain cdc4, active compounds read low): 0.934
normalized growth (locus YFL029C, strain CAK1, active compounds read low): 0.94
normalized growth (locus YFR003C, strain YPI1, active compounds read low): 0.951
normalized growth (locus YFR019W, strain FAB1, active compounds read low): 0.956
normalized growth (locus YFR028C, strain CDC14, active compounds read low): 0.944
normalized growth (locus YGR040W, strain KSS1, active compounds read low): 0.909
normalized growth (locus YGR052W, strain FMP48, active compounds read low): 0.921
normalized growth (locus YGR092W, strain DBF2, active compounds read low): 0.794
normalized growth [2]: 0.763 (active)
normalized growth (locus YHR079C, strain IRE1, active compounds read low): 0.75
normalized growth (locus YHR082C, strain KSP1, active compounds read low): 0.898
normalized growth (locus YHR205W, strain SCH9, active compounds read low): 0.732
normalized growth (locus YIL147C, strain SLN1, active compounds read low): 0.956
normalized growth (locus YJL095W, strain BCK1, active compounds read low): 0.89
normalized growth (locus YJL128C, strain PBS2, active compounds read low): 0.957
normalized growth (locus YJL157C, strain FAR1, active compounds read low): 0.885
normalized growth (locus YJR016C, strain ILV3, active compounds read low): 0.945
normalized growth (locus YJR066W, strain TOR1 (second series), active compounds read low): 0.87
normalized growth (locus YJR066W, strain TOR1, active compounds read low): 0.908
normalized growth (locus YKL048C, strain ELM1, active compounds read low): 0.934
normalized growth (locus YKL067W, strain YNK1, active compounds read low): 0.95
normalized growth (locus YKL101W, strain HSL1, active compounds read low): 0.949
normalized growth (locus YKL193C, strain SDS22, active compounds read low): 0.947
normalized growth (locus YKL203C, strain TOR2, active compounds read low): 0.978
normalized growth (locus YLR113W, strain HOG1, active compounds read low): 0.788 (active)
normalized growth (locus YLR133W, strain CKI1, active compounds read low): 0.913
normalized growth (locus YLR403W, strain SFP1, active compounds read low): 0.787
normalized growth (locus YML070W, strain DAK1, active compounds read low): 0.927
normalized growth (locus YMR001C, strain CDC5, active compounds read low): 0.944
normalized growth (locus YMR205C, strain PFK2 (second series), active compounds read low): 0.946
normalized growth (locus YMR277W, strain FCP1, active compounds read low): 0.946
normalized growth (locus YNL006W, strain LST8, active compounds read low): 0.957
normalized growth (locus YNL020C, strain ARK1, active compounds read low): 0.918
normalized growth (locus YNL161W, strain CBK1, active compounds read low): 0.936
normalized growth (locus YNL183C, strain NPR1, active compounds read low): 0.967
normalized growth (locus YNL207W, strain RIO2, active compounds read low): 0.929
normalized growth (locus YNL222W, strain SSU72, active compounds read low): 0.936
normalized growth (locus YNL307C, strain MCK1 (second series), active compounds read low): 0.842
normalized growth (locus YOL078W, strain AVO1, active compounds read low): 0.939
normalized growth (locus YOL136C, strain PFK27, active compounds read low): 0.881
normalized growth (locus YOR061W, strain CKA2, active compounds read low): 0.948
normalized growth (locus YOR119C, strain RIO1, active compounds read low): 1.01
normalized growth (locus YOR231W, strain MKK1, active compounds read low): 0.935
normalized growth (locus YOR329C, strain SCD5, active compounds read low): 0.949
normalized growth (locus YPL031C, strain PHO85, active compounds read low): 0.879
normalized growth (locus YPL153C, strain RAD53, active compounds read low): 0.88
normalized growth (locus YPL204W, strain HRR25, active compounds read low): 0.842
normalized growth (locus YPL209C, strain IPL1, active compounds read low): 0.943
normalized growth (locus YPL256C, strain CLN2, active compounds read low): 0.736 (active)
normalized growth (locus YPR025C, strain CCL1, active compounds read low): 0.959
normalized growth (locus YPR106W, strain ISR1, active compounds read low): 0.953
normalized growth (locus YPR111W, strain DBF20, active compounds read low): 0.953
normalized growth (strain NNK1, active compounds read low): 0.947
normalized growth (strain TSCII, active compounds read low): 0.932

COc1cc(/C=N\NC(=S)NC2CC3CCC2C3)cc(OC)c1OC (stereo unspecified)
normalized growth [3]: 0.985
normalized growth [4]: 1.01
normalized growth [1]: 1
normalized growth [5]: 0.998
normalized growth [6]: 0.994
normalized growth [7]: 1
normalized growth (locus YGR229C, strain SMI1, active compounds read low): 1
normalized growth [2]: 0.816
normalized growth [8]: 1.03
normalized growth [9]: 0.996
normalized growth [10]: 1.02
normalized growth [11]: 1.05
normalized growth [12]: 0.97
normalized growth [13]: 1.02
normalized growth [14]: 0.653 (active)
normalized growth [15]: 1.05
normalized growth [16]: 0.913
normalized growth [17]: 1.02
normalized growth [18]: 0.975
normalized growth [19]: 1.01
normalized growth [20]: 0.889
normalized growth [21]: 1.01
normalized growth [22]: 0.92
normalized growth [23]: 0.51 (active)
normalized growth [24]: 0.923
normalized growth [25]: 0.898
normalized growth [26]: 0.843

COc1cc(C=Nc2ccc(F)cc2)cc(OC)c1OC
normalized growth [3]: 0.995
normalized growth [4]: 0.978
normalized growth [1]: 1
normalized growth [5]: 0.896
normalized growth [6]: 0.986
normalized growth [7]: 1
normalized growth [2]: 1.02
normalized growth [8]: 1.01
normalized growth [9]: 0.998
normalized growth [10]: 1.01
normalized growth [11]: 0.954
normalized growth (locus YKL190W, strain CNB1, active compounds read low): 0.98
normalized growth [12]: 0.983
normalized growth [13]: 1.02
normalized growth [14]: 0.965
normalized growth [15]: 0.98
normalized growth [16]: 0.988
normalized growth [17]: 0.985
normalized growth [18]: 1.01
normalized growth (locus YMR307W, strain GAS1, active compounds read low): 0.938
normalized growth [19]: 1.01
normalized growth [20]: 1
normalized growth [21]: 0.979
normalized growth [22]: 0.979
normalized growth [23]: 1
normalized growth [24]: 1.02
normalized growth [25]: 0.997
normalized growth [26]: 1.11
